SENP8 block-1: blocks the human protease SENP8; purified SENP8, Z-RLRGG-aminoluciferin cleavage, luminescence; inhibition, % at 10 µM; actives 1.2% (n = 330,000); AID 2540; in the data active = inhibition above about 50%
Target sequence (Q96LD8 whole entry, looked up): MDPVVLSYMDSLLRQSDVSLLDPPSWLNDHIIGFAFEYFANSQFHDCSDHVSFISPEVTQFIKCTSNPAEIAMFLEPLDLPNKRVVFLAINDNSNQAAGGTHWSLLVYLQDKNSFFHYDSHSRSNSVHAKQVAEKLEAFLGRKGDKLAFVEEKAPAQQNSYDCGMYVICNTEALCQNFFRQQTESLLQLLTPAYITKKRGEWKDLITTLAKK
SENP8 block-2: inhibitors of human SENP8 protease. recombinant SENP8, Nedd8 substrate fluorescence. inhibition, % at 20 µM. actives 0.64% (n = 360,000). AID 602440; in the data active = inhibition mostly above about 40%, no sharp cut-off; inactive = mostly below about 27%
SENP7 block: SENP7 protease inhibition | Q9BQF6 | recombinant SENP7, Z-RLRGG-aminoluciferin luminescence, 40 min | inhibition, % at 5 µM | actives 1.5% (n = 330,000);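 active = inhibition above about 50% at the single test dose, limit read from the data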;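 also: plate controls were DMSO with enzyme for no effect and no enzyme buffer wells for full effect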
PPC-1+TRAIL kill: compounds killing PPC-1 cancer cells with TRAIL present (potentiator screen, no TRAIL-free arm) | cell killing (% activity), % at 4 µM or 5 µM | PPC-1 cells + TRAIL, ATPLite viability luminescence | actives 0.41% (n = 220,000);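 active = cell killing above 50% in the first pass at 4 µM, then a duplicate retest at 5 µM averaging 50% or more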;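 also: plate controls were cells with TRAIL plus DMSO for no effect and medium-only wells lacking cells for full effect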
TRAIL sens C8: sensitizes caspase-8 expressing cells to TRAIL | NB7+C8 cells + TRAIL, ATPlite viability luminescence | inhibition (viability loss, TRAIL sensitization), % at 10 µM | actives 1% (n = 360,000);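 active = compounds causing at least 50% loss of cell viability in the single-dose screen, relative to plate controls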
SENP6 inh: SENP6 protease inhibition; Q9GZR1; Recombinant SENP6 catalytic domain, aminoluciferin luminescence; inhibition, % at 10 µM; actives 1.8% (n = 330,000);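 active = inhibition above about 50% at the single tested dose, limit read from the data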;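 also: plate controls were DMSO wells with enzyme for no effect and DMSO wells lacking enzyme for full effect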
Target sequence (Q9GZR1 628-1112 limits assumed): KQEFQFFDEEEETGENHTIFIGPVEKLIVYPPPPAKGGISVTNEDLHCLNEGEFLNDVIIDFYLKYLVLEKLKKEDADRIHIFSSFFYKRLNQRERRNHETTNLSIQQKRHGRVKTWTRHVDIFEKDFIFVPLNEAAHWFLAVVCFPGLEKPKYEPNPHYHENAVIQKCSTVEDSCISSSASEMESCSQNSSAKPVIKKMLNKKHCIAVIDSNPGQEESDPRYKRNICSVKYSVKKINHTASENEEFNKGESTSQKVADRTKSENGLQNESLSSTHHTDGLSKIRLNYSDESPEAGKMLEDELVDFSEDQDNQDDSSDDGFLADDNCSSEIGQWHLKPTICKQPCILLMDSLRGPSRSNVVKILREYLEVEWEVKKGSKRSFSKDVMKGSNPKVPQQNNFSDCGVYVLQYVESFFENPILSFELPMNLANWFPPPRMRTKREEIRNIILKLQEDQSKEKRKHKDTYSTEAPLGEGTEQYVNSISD
SENP8 confirm: human SENP8 inhibition, confirmed | Recombinant SENP8, Z-RLRGG-aminoluciferin luminescence, 60 min | inhibition, % at 12.5 µM | actives 40% (n = 6,200) | shares compounds with SENP7 block;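 active = mean inhibition across replicates above about 50%, limit read from the data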
SENP6 conf: confirmation of human SENP6 protease inhibitors | shares compounds with SENP7 block | recombinant SENP6, Z-RLRGG-aminoluciferin luminescence | inhibition, % at 12.5 µM | actives 58% (n = 6,200)
SENP7 conf: confirmation of human SENP7 protease inhibitors; shares compounds with SENP7 block; recombinant SENP7, Z-RLRGG-aminoluciferin luminescence, 40 min; inhibition, % at 12.5 µM; actives 69% (n = 6,200)
Casp3 select: inhibits human caspase-3 in SENP selectivity test; shares compounds with SENP7 block; purified caspase-3, Z-DEVD-aminoluciferin luminescence, 60 min; inhibition, % at 12.5 µM; actives 60% (n = 6,200);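 active = mean inhibition above about 50%, limit read from the data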;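 also: plate controls were enzyme with DMSO for no effect and wells without caspase-3 for full effect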
Luc interf: counter-screen for SENP inhibitors: luminescence interference; shares compounds with SENP7 block; Pre-incubated SENP8/Z-RLRGG-aminoluciferin, luciferase luminescence interference; inhibition, % at 12.5 µM; actives 39% (n = 6,200); AID 488919;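 active = mean inhibition above about 50% when retested at one dose, limit read from the data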;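 also: plate controls were DMSO wells with completed reaction for no effect and substrate without enzyme for full effect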
An asterisk follows results filed as active. Shown are actives, neighbours in structure and some others; about 3% of the full set was active somewhere.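 The calls were made as follows, unless noted: active = mean inhibition above about 50% in the one-dose retest (limit read from the data); inactive = the rest.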

What do the screens show for `Cn1cc(Cl)c(C(=O)N/N=C/c2ccc3c4c(cccc24)CC3)n1`?
SENP8 block-1: 32.5; SENP8 block-2: -380.5; SENP7 block: 52.9*; TRAIL sens C8: 67.4*; SENP6 inh: 39.6; SENP8 confirm: -6.7; SENP6 conf: 2.2; SENP7 conf: 20.5; Casp3 select: 13.4; Luc interf: 0.6

What do the screens show for `COc1ccc2c(c1OC)C(=O)OC2Nc1nc(-c2cccc([N+](=O)[O-])c2)cs1` (stereo not drawn)?
SENP8 block-1: -9.0; SENP8 block-2: 37.4; SENP7 block: -11.1; PPC-1+TRAIL kill: 14.7; TRAIL sens C8: -4.3; SENP6 inh: -8.5

Results for CCCc1c(C)nc(N2CCN(c3ccccc3OC)CC2)[nH]c1=O ?
SENP8 block-1: 0.7; SENP8 block-2: 5.5; SENP7 block: 4.3; TRAIL sens C8: -10.2; SENP6 inh: 20.1

How did NC(=O)c1ccc(NC(=O)Nc2ccc3c(c2)OCO3)cc1 do in these assays?
SENP8 block-1: -9.0; SENP8 block-2: 0.4; SENP7 block: -4.0; TRAIL sens C8: 31.7; SENP6 inh: -1.6

Results for Cc1ccc(-n2c(-c3ccncc3)n[nH]c2=S)c(C)c1 ?
SENP8 block-1: -7.9; SENP8 block-2: -14.8; SENP7 block: 1.1; PPC-1+TRAIL kill: 12.8; TRAIL sens C8: -2.9; SENP6 inh: 0.0

How did O=C(N/N=C/c1ccc(OC(=O)c2ccccc2Cl)cc1)c1ccccn1 do in these assays?
SENP8 block-1: 4.9; SENP8 block-2: -6.9; SENP7 block: 71.4*; TRAIL sens C8: 25.6; SENP6 inh: 3.9; SENP8 confirm: 12.5; SENP6 conf: 11.2; SENP7 conf: 15.1; Casp3 select: 29.1; Luc interf: 9.7

What do the screens show for `Cc1occc1C(=O)NNC(=O)Nc1ccc([N+](=O)[O-])cc1`?
SENP8 block-1: -1.1; SENP8 block-2: 1.4; SENP7 block: 1.1; PPC-1+TRAIL kill: -7.2; TRAIL sens C8: -4.0; SENP6 inh: -3.7

Results for CCOc1ccc(NC(=O)CN(C)C(=O)c2cc(C)on2)cc1OCC ?
SENP8 block-1: 9.6; SENP8 block-2: 7.4; SENP7 block: 3.6; TRAIL sens C8: -10.9; SENP6 inh: 5.8

What do the screens show for `Cc1ccc(NC(=O)c2ccccc2O)cc1`?
SENP8 block-1: 28.3; SENP8 block-2: -82.6; SENP7 block: 41.1; PPC-1+TRAIL kill: 40.6; TRAIL sens C8: 52.4*; SENP6 inh: 53.3*; SENP8 confirm: 54.8*; SENP6 conf: 50.9*; SENP7 conf: 77.6*; Casp3 select: 61.1*; Luc interf: 65.7*

How did Cc1c(-c2ccc(Br)cc2)nc2ccccn12 do in these assays?
SENP8 block-1: 87.9*; SENP8 block-2: -336.9; SENP7 block: 89.9*; PPC-1+TRAIL kill: 20.2; TRAIL sens C8: 16.5; SENP6 inh: 95.6*; SENP8 confirm: -20.4; SENP6 conf: 88.5*; SENP7 conf: 99.6*; Casp3 select: 88.0*; Luc interf: 88.6*

What do the screens show for `CCOC(=O)C1=C(C)Nc2ccccc2N=C1NC(=O)C1CCN(C(=O)c2ccccc2C)CC1`?
SENP8 block-1: 0.2; SENP8 block-2: 14.0; SENP7 block: -1.1; TRAIL sens C8: -39.1; SENP6 inh: -13.5

How did Oc1ccc(Nc2ncnc3c2oc2ccccc23)cc1 do in these assays?
SENP8 block-1: 3.4; SENP8 block-2: -20.0; SENP7 block: 2.8; TRAIL sens C8: 8.8; SENP6 inh: 9.2

Results for N/C(=N\OC(=O)c1ccccc1Cl)c1ccc(Cl)cc1 ?
SENP8 block-1: 69.5*; SENP8 block-2: 19.7; SENP7 block: 83.9*; PPC-1+TRAIL kill: 33.1; TRAIL sens C8: 83.1*; SENP6 inh: 85.2*; SENP8 confirm: 71.3*; SENP6 conf: 70.1*; SENP7 conf: 93.2*; Casp3 select: 62.3*; Luc interf: 79.1*

Results for CCCCc1ccc(-c2ccc(Br)cc2)nc1 ?
SENP8 block-1: 57.8*; SENP8 block-2: 14.4; SENP7 block: 10.2; PPC-1+TRAIL kill: 22.1; TRAIL sens C8: 9.5; SENP6 inh: 67.5*; SENP8 confirm: 30.4; SENP6 conf: 34.5; SENP7 conf: 50.9*; Casp3 select: 45.9; Luc interf: 39.6

What do the screens show for `O=[N+]([O-])c1ccc(-c2nc3ccc([N+](=O)[O-])cc3[nH]2)cc1`?
SENP8 block-1: 68.5*; SENP8 block-2: 27.5; SENP7 block: 75.6*; PPC-1+TRAIL kill: 35.6; TRAIL sens C8: 16.4; SENP6 inh: 84.7*; SENP8 confirm: 2.8; SENP6 conf: 29.8; SENP7 conf: 58.5*; Casp3 select: 34.0; Luc interf: 50.2*

What do the screens show for `Fc1cccc(Cl)c1/C=C/c1cnc2ccccc2n1`?
SENP8 block-1: 96.2*; SENP8 block-2: -83.9; SENP7 block: 10.5; TRAIL sens C8: 3.5; SENP6 inh: 96.4*; SENP8 confirm: 13.0; SENP6 conf: 84.0*; SENP7 conf: 66.2*; Casp3 select: 57.8*; Luc interf: 74.1*

Results for O=C(O)c1ccc(NCCc2ccc(Cl)cc2)c([N+](=O)[O-])c1 ?
SENP8 block-1: 17.9; SENP8 block-2: 20.2; SENP7 block: 3.2; PPC-1+TRAIL kill: 4.7; TRAIL sens C8: -12.0; SENP6 inh: 36.1

Results for O=C(Nc1ccc(Cl)cc1)Nc1ccccc1Sc1ncc([N+](=O)[O-])s1 ?
SENP8 block-1: 96.3*; SENP8 block-2: 23.5; SENP7 block: 95.1*; PPC-1+TRAIL kill: -2.1; TRAIL sens C8: -5.3; SENP6 inh: 99.2*; SENP8 confirm: 100.0*; SENP6 conf: 101.1*; SENP7 conf: 104.0*; Casp3 select: 99.8*; Luc interf: 39.0

Results for Cc1ccc(-c2csc(N3C(=N)SCC3=O)n2)cc1 ?
SENP8 block-1: 51.4*; SENP7 block: 71.3*; PPC-1+TRAIL kill: 24.2; SENP6 inh: -0.4; SENP8 confirm: 2.5; SENP6 conf: 12.7; SENP7 conf: 10.4; Casp3 select: 15.8; Luc interf: 8.2

What do the screens show for `O=C1C(Cl)=C(NCc2cccnc2)C(=O)c2ccccc21`?
SENP8 block-1: 30.2; SENP8 block-2: 86.4*; SENP7 block: 29.7; TRAIL sens C8: 80.0*; SENP6 inh: 59.7*; SENP8 confirm: 47.3; SENP6 conf: 71.9*; SENP7 conf: 26.6; Casp3 select: 66.0*; Luc interf: 2.8
